“And” between values parts separate entries of the source, which are not always exact repeats. Identical values can stand only once. Results filed as inconclusive are left out. The source made the active and inactive calls. Unless noted, calls follow the shape of the dose curve; as a rule, active = well fitted curve in the direction sought with a large enough effect; inconclusive = small, poorly fitted or top-dose-only effect, or another doubt; inactive = no such curve, though single readings can be large; an effect the other way counts as inactive or inconclusive.
Columns and labels:
[1] = Cell Viability - MRC5 (AID 434; calls by dose curve;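 also: potency is read from the fitted curve at half-maximal effect; cells exposed to compound for 40 hours at 37 °C; potency reflects cytotoxicity seen as loss of intracellular ATP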); conditions: MRC5 lung fibroblast viability, qHTS
In short: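 qHTS cytotoxicity in human lung fibroblast MRC5 cells; 40 hr treatment, 37 °C; cellular ATP by luciferase luminescence; DMSO = 0%, 100 uM tamoxifen = 100% inhibition; Hill-fit AC50.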

[2] = Cellular Toxicity (caspase-3) HUV-EC-C (AID 656); conditions: HUV-EC-C cells, caspase-3 activation (apoptosis), vehicle = 0, 100 µM tamoxifen = 100%; series mostly up to 92.2 µM
In short: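 qHTS; HUV-EC-C, 1000 cells/well; 5 hr settle, 16 hr cmpd, 37°C; Caspase-Glo 3/7, 20 min RT; luminescence. Norm: DMSO = 0%, tamoxifen 100 uM = 100%. Hill-fit AC50.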

[3] = Cellular Toxicity (caspase-3) Mesangial (AID 660); conditions: mesangial cells, normalized: DMSO 0%, 100 µM tamoxifen 100%; series mostly up to 91.7 µM;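 also: combined caspase 3 and 7 activity read by Caspase-Glo luminescence; cells exposed to compound for 16 h before the caspase read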
In short: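 Human renal glomerular mesangial cells, 1000/well, 5 h at 37 C before 16 h compound treatment. Caspase-Glo 3/7 luminescence after 20 min; normalized to DMSO and 100 uM tamoxifen, AC50 from Hill fit.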

[4] = Cellular Toxicity (caspase-3) H-4-II-E (AID 663); conditions: H-4-II-E rat hepatoma; Potency: caspase-3 activation; series mostly up to 92.2 µM;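 also: cells exposed to compound for 16 hr before readout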
In short: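 Apoptosis induction is scored as increased luminescence from caspase 3/7 substrate cleavage in rat hepatoma H-4-II-E cells exposed to compound for 16 hr. Activity is scaled between DMSO and 100 uM tamoxifen.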

[5] = target: Cytochrome P450 3A4 (Homo sapiens) (UniProt P08684); experiment: qHTS Assay for Inhibitors and Substrates of Cytochrome P450 3A4 (AID 884); conditions: recombinant CYP3A4, Luciferin-PPXE luminescence; series mostly up to 57.1 µM; also: nearly all actives have a fitted effect of over 50% in size; also: potency is read from the fitted curve at half-maximal effect
Cytochrome P450 3A4 (Homo sapiens), sequence (P08684 whole entry, looked up): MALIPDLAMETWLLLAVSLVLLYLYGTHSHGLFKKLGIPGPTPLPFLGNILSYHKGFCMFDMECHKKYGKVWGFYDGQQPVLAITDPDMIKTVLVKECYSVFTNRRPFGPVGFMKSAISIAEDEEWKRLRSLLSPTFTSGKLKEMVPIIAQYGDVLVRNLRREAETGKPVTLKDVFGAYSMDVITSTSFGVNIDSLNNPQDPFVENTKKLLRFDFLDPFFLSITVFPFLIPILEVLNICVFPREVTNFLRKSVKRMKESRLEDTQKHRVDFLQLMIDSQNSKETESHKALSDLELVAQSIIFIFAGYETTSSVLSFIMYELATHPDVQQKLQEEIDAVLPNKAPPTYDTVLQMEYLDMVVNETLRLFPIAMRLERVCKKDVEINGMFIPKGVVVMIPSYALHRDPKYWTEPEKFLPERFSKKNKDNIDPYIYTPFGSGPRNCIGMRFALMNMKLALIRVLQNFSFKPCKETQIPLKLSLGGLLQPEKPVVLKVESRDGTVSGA
In short: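 20 nM human CYP3A4 with 25 uM Luciferin-PPXE (at KM) in 200 mM KPO4, preincubated 10 min with compound; NADPH regeneration started a 60 min RT reaction. Luciferin detected by luminescence, normalized to 57 uM ketoconazole as full inhibition.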

[6] = Cell Viability - LYMP1-002 - Assay at 16 hr (AID 948); conditions: LYMP1-002 lymphoblastoid cell viability; series mostly up to 92.2 µM;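 also: 0% = DMSO alone and full effect = 92 µM tetraoctylammonium bromide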
In short: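 Seed 2500 LYMP1-002 cells per well in complete medium and hold 5 hr at 37 C. Add compound across a concentration series and incubate 16 hr at 37 C. Add CellTiter-Glo, wait 30 min at room temperature, read luminescence.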

[7] = MultiTox-Fluor Cytotoxicity Assay - LYMP1-003 - Dead Cells (AID 961); conditions: LYMP1-003 lymphoblastoid cells, dead-cell protease fluorescence; series mostly up to 92.2 µM;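 also: 0% = DMSO and 100% = tetraoctylammonium bromide; nearly all actives have a fitted effect of over 70% in size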
In short: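 LYMP1-003 human lymphoblastoid cells (2500/well) exposed to compound 16 h at 37 C in complete medium; dead-cell protease read with bis-AAF-R110 fluorescence (Ex/Em 485/520) after 60 min at room temperature. Normalized to DMSO and 15 uM tetraoctylammonium bromide; AC50 from Hill fit.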

[8] = Cell Viability - LYMP2-003 (AID 965); conditions: LYMP2-003 lymphoblastoid cell viability; series mostly up to 92.2 µM;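 also: cells exposed to compounds for 24 h before reading; 0% = DMSO only and full effect = 92 µM tetraoctylammonium bromide; nearly all actives have a fitted effect of over 50% in size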
In short: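 Seed 2500 lymphoblastoid cells/well; incubate 5 hr, 37 C; add compounds; incubate 24 hr, 37 C; add CellTiter-Glo, 30 min RT; read luminescence. AC50 from Hill fit.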

[9] = Cell Viability - LYMP2-013 (AID 970); conditions: LYMP2-013 lymphoblastoid cells viability; series mostly up to 92.2 µM;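 also: 0% = DMSO only and full inhibition = tetraoctylammonium bromide control; nearly all actives have a fitted effect of over 55% in size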
In short: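 Human lymphoblastoid LYMP2-013 cells, 2500/well, treated 24 h at 37 C in complete medium; viability as intracellular ATP by CellTiter-Glo luminescence after 30 min. AC50 from Hill fits of qHTS concentration-response.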

[10] = Cell Viability - LYMP2-026 (AID 989); conditions: LYMP2-026 lymphoblastoid cell viability, qHTS; series mostly up to 92.2 µM; also: % is scaled to controls: 0 for no effect and ±100 for the full control effect; nearly all actives have a fitted effect of over 50% in size
In short: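 Human lymphoblastoid LYMP2-026 cells, 2500/well, exposed to compound 24 h at 37 C in complete medium. Viability as intracellular ATP by CellTiter-Glo luminescence; AC50 from Hill fits of qHTS concentration-response.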

[11] = Cell Viability - LYMP1-002 - Assay at 24 hr (AID 993); conditions: LYMP1-002 lymphoblastoid cells viability; series mostly up to 92.2 µM; also: % is scaled to controls: 0 for no effect and ±100 for the full control effect
In short: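 Human lymphoblastoid LYMP1-002 cells (2500/well) treated 24 h at 37 °C; viability as intracellular ATP by CellTiter-Glo luminescence. Tetraoctylammonium bromide as positive control; AC50 from Hill-equation fits of qHTS concentration-response.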

[12] = qHTS assay for small molecule disruptors of the mitochondrial membrane potential - 1 hr assay (AID 651754; calls by dose curve; also: nearly all actives have a fitted effect of over 35% in size; also: potency is read from the fitted curve at half-maximal effect); conditions: series mostly up to 92.2 µM
In short: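 HepG2 cells, attached overnight, were exposed to compound for 1 hr at 37C, then stained 30 min with a potentiometric dye. Ratio of red aggregate (590nm) to green monomer (535nm) fluorescence reports membrane potential; collapse shifts signal toward green.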

[13] = qHTS assay for small molecule disruptors of the mitochondrial membrane potential - 5 hr assay (AID 651755; calls by dose curve; also: nearly all actives have a fitted effect of over 40% in size; also: potency is read from the fitted curve at half-maximal effect); conditions: JC-1-type ratio dye; series mostly up to 92.2 µM
In short: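 HepG2, 2,000 cells/well, overnight attach; cpd or DMSO 5 hr, 37C/5% CO2; Mito-MPS 30 min 37C; fluor 490/535 + 540/590 nm.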

[14] = qHTS assay for environmental chemicals that activate the Aryl hydrocarbon Receptor (AhR) signaling pathway (AID 651777); conditions: 1A2-DRE human hepatoma cells, luciferase, 24 h; activation: stronger effect = higher value; also: nearly all actives have a fitted effect of over 15% in size; also: potency is read from the fitted curve at half-maximal effect; as to activation: % of control where 0% means no effect
In short: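 Quantitative HTS in stably transfected human liver-derived cells whose luciferase gene sits downstream of the CYP1A2 promoter and dioxin response element. After 24 hr exposure at 37 C, One-Glo luminescence was measured.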

[15] = target: Peroxisome proliferator-activated receptor alpha (Homo sapiens) (UniProt Q07869); experiment: qHTS assay for small molecule agonists of the peroxisome proliferator-activated receptor alpha (PPARalpha) signaling pathway (AID 651778); conditions: PathHunter PPARalpha complementation, chemiluminescence, 6 h; stronger effect = higher value; also: % of control where 0% means no effect
Peroxisome proliferator-activated receptor alpha (Homo sapiens), sequence (Q07869 whole entry, looked up): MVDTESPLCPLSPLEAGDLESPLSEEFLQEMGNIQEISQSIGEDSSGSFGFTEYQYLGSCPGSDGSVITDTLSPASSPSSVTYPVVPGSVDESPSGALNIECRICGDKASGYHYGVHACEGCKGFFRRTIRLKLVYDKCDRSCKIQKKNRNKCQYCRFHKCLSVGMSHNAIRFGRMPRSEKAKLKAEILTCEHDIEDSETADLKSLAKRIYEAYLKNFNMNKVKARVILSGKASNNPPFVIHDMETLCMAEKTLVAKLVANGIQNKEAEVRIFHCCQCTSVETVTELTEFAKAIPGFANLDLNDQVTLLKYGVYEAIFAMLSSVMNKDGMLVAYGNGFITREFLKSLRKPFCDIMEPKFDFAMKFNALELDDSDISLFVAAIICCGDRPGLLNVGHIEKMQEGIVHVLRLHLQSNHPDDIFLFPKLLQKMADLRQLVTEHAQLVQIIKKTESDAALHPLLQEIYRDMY
In short: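 Chemiluminescence from complemented enzyme reported PPARalpha activation in cells after 6 hr of compound treatment at 37 C. The detection reagent was incubated for 60 min at room temperature, and compounds were scored as agonists.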

[16] = target: Nuclear receptor ROR-gamma (Homo sapiens) (UniProt P51449); experiment: qHTS assay for small molecule antagonists of the retinoid-related orphan receptor gamma (ROR-gamma) signaling pathway (AID 651802); conditions: ROR-gamma antagonist cell reporter assay; series mostly up to 92.2 µM;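 also: luciferase reporter luminescence driven by ROR response element; % is scaled to controls: 0 for no effect and ±100 for the full control effect; nearly all actives have a fitted effect of over 60% in size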
Nuclear receptor ROR-gamma (Homo sapiens), sequence (P51449 whole entry, looked up): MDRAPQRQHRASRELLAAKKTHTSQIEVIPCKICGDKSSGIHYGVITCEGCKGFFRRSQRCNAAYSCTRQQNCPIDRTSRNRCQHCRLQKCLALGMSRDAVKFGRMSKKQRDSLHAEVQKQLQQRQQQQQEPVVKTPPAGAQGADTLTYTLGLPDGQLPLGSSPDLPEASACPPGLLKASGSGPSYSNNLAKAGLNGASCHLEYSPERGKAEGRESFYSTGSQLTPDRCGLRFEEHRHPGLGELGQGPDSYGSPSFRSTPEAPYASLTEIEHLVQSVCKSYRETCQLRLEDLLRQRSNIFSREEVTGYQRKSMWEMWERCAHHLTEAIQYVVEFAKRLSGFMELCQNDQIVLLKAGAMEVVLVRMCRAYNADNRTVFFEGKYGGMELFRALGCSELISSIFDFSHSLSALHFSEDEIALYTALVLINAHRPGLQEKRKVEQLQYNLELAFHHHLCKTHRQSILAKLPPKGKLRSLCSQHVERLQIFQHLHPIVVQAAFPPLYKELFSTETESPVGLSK
In short: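 CHO cells with TET-inducible ROR-gamma and RORE-luciferase reporter, dosed then doxycycline-induced. After 16 h at 37C, One-Glo luminescence read; decreased signal indicates antagonism.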

[17] = target: Nuclear receptor subfamily 1 group I member 2 (Rattus norvegicus) (UniProt Q9R1A7); experiment: qHTS assay for small molecule activators of the rat pregnane X receptor (rPXR) signaling pathway (AID 651751; call rule not given here; also: 0% is about no effect); conditions: rPXR reporter cells, luciferase (One-Glo), 24 h
Nuclear receptor subfamily 1 group I member 2 (Rattus norvegicus), sequence (Q9R1A7 whole entry, looked up): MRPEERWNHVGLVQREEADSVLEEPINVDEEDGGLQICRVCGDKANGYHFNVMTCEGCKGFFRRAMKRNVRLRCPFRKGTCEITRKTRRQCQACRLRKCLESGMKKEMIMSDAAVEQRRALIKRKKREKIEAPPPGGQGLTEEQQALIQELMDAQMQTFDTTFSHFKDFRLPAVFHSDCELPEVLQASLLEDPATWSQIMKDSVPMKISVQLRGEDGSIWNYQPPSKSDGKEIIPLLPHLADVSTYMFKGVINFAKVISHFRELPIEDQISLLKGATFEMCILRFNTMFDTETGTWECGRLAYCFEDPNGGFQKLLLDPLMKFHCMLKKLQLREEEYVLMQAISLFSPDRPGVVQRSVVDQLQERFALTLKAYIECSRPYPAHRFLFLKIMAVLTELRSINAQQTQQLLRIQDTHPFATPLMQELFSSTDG

[18] = qHTS assay for small molecule activators of the human pregnane X receptor (PXR) signaling pathway (AID 720659; call rule not given here; also: 0% is about no effect); conditions: DPX-2 HepG2 CYP3A4-luciferase, 24 h; series mostly up to 92.3 µM
[19] = Cellular Toxicity (caspase-3) BJ (AID 658); conditions: BJ fibroblasts, luminescence, normalized: DMSO 0%, staurosporine 100%; series mostly up to 91.7 µM;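 also: 0% = DMSO basal and 100% = 10 µM staurosporine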
In short: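 Readout: Caspase-Glo 3/7 luminescence increase in BJ cells after 16 hr treatment at 37 °C. Staurosporine and tamoxifen served as positive controls; AC50 values came from Hill modelling of data normalized to DMSO and 10 uM staurosporine.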

[20] = Cell Viability - LYMP2-011 (AID 969); conditions: LYMP2-011 lymphoblastoid cells viability; series mostly up to 92.2 µM;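 also: 0% = DMSO only and full inhibition = 92 µM tetraoctylammonium bromide; nearly all actives have a fitted effect of over 60% in size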
In short: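 2500 cells/well in complete medium, compound-treated 24 h at 37 C. Viability read as intracellular ATP by CellTiter-Glo luminescence after 30 min at room temperature. AC50 from Hill fits of qHTS concentration-response data.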

O=C(O)C(Cl)(Cl)Br
inactive: Potency [1] > 92 µM | outcome [2] | outcome [3] | Potency [4] | Potency [5] | outcome [6] | Potency [7] | Potency [8] | Potency [9] | Potency [10] | Potency [11] | Potency [12] | Potency [13] | activation [14] 0.0306% | max response [15] -5.37% | Potency [16] | max response [17] 3.3% | outcome [18]

CC(C)(C)c1ccccc1O
inactive: Potency [1] > 92 µM | outcome [2] | outcome [19] | outcome [3] | Potency [4] | Potency [5] | outcome [6] | Potency [7] | Potency [8] | Potency [20] | Potency [9] | Potency [10] | Potency [11] | activation [14] 1.34% and -1.14% | max response [15] -7.23% and -1.41% | Potency [16] | max response [17] -1.16% and -0.87% | outcome [18]

Oc1cccc(Cl)c1
inactive: Potency [1] > 92 µM | outcome [19] | outcome [3] | Potency [5] | outcome [6] | Potency [8] | Potency [20] | Potency [9] | Potency [11] | Potency [12] | Potency [13] | activation [14] -0.063% | max response [15] 16.7% | Potency [16] | max response [17] 1.59% | outcome [18]

CN(C)c1ccccc1
inactive: Potency [1] > 92 µM | outcome [2] | outcome [19] | outcome [3] | Potency [4] | Potency [5] | outcome [6] | Potency [8] | Potency [20] | Potency [9] | Potency [10] | Potency [11] | Potency [12] | Potency [13] | max response [17] -6.91% | outcome [18]

Nc1cccc2ccccc12
inactive: Potency [1] > 92 µM | outcome [2] | outcome [19] | Potency [4] | outcome [6] | Potency [7] | Potency [8] | Potency [10] | Potency [11] | Potency [12] | Potency [13] | Potency [16]
active: Potency [14] 44.7 µM

C=CC(=O)OCCN(C)C
inactive: Potency [1] > 92 µM | outcome [2] | outcome [19] | outcome [3] | Potency [4] | Potency [5] | outcome [6] | Potency [7] | Potency [8] | Potency [20] | Potency [9] | Potency [10] | Potency [11] | Potency [12] | Potency [13] | activation [14] 0.563% | max response [15] 10.1% | Potency [16] | max response [17] 2.48% | outcome [18]

ClCCOCCCl
inactive: Potency [1] > 92 µM | outcome [2] | outcome [19] | outcome [3] | Potency [4] | Potency [5] | outcome [6] | Potency [7] | Potency [8] | Potency [20] | Potency [9] | Potency [10] | Potency [11] | Potency [12] | Potency [13] | activation [14] -0.172% | max response [15] -1.95% | Potency [16] | max response [17] -1.5% | outcome [18]

COC(=O)Nc1cccc(OC(=O)Nc2cccc(C)c2)c1
inactive: Potency [1] > 92 µM | outcome [2] | outcome [19] | outcome [3] | Potency [4] | outcome [6] | Potency [7] | Potency [8] | Potency [20] | Potency [9] | Potency [10] | Potency [11] | max response [15] -6.94% | Potency [16]
active: Potency [5] 25.1 µM | Potency [12] 42.2 µM | Potency [13] 42.2 µM

Nc1ncc([N+](=O)[O-])s1
inactive: Potency [1] > 92 µM | outcome [2] | outcome [19] | outcome [3] | Potency [4] | Potency [5] | outcome [6] | Potency [8] | Potency [20] | Potency [9] | Potency [10] | Potency [11] | Potency [13] | activation [14] 1.78% | max response [15] 7.02% | Potency [16] | max response [17] -6.92% | outcome [18]

CC(C)(Cl)Cl
inactive: Potency [1] > 92 µM | outcome [2] | outcome [19] | outcome [3] | Potency [5] | outcome [6] | Potency [7] | Potency [8] | Potency [20] | Potency [9] | Potency [10] | Potency [11] | Potency [12] | Potency [13] | activation [14] 0.894% | max response [15] -2.59% | max response [17] -1.57% | outcome [18]

CCN(CC)CCO
inactive: Potency [1] > 92 µM | outcome [2] | outcome [19] | outcome [3] | Potency [5] | Potency [7] | Potency [20] | Potency [9] | Potency [10] | Potency [11] | Potency [12] | Potency [13] | activation [14] 3.62% | max response [15] -3.44% | Potency [16] | max response [17] 0.466% | outcome [18]

C=CCBr
inactive: Potency [1] > 92 µM | outcome [2] | outcome [19] | outcome [3] | Potency [4] | Potency [5] | outcome [6] | Potency [7] | Potency [9] | Potency [10] | Potency [11] | Potency [12] | Potency [13] | max response [15] -4.55% | Potency [16] | max response [17] 1.14% | outcome [18]

Nc1cc(Cl)cc(C(=O)O)c1Cl
inactive: Potency [1] > 92 µM | outcome [2] | outcome [19] | outcome [3] | outcome [6] | Potency [7] | Potency [8] | Potency [20] | Potency [9] | Potency [10] | Potency [11] | Potency [12] | Potency [13] | activation [14] 7.92% and 6.33% | max response [15] 9.46% and -1.59% | Potency [16] | max response [17] 3.15% and -3.28% | outcome [18]

— PubChem BioAssay (NCATS)
